Assay results reported in the supplement of paper PMC6555819.

These sequences were tested on THRa homodimer (NR concentration 90 nM) (assay: PBM binding z-score (relative to random genomic background probes); higher = stronger binding; sequences stand for … in GC…GCGATTGACAGCGTAGAATGAAGG).
Outline: (§1)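 Antibodies against each partner of ligand-free nuclear receptor dimers (one per run) detected binding on custom Agilent 4×180K protein-binding microarrays after 1 h incubation. The double-stranded probes had 34-nt variable regions carrying direct-repeat seeds, single-nucleotide variants, half-site ablations and random human genomic background sequences. Binding z-scores, from regression-normalized fluorescence, use the random background probes as reference.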

Sequence	PBM binding z-score
AGTATGAGGTTATTAAGATCAGGGAATTGCGGTC	1.05
TCTTGTAGATCAACAGGAGGTTTAGAAAGATCGA	-0.597
TCGAGTAGGTTAGTCGGGTCATTCAGCCAACATA	1.48
CCTCGGAGGAAAACAGGAGGTCAGAGCTGCCAGA	0.595
CCTACTGGGCCATAGGTCATTGATTCCAATGCTC	0.173
CCTAGTTGGACAGGAGGTCACACACCGGATATGA	2.18
CATAGTTGGTCAGGAGGTCACACACCGGATATGA	2.32
CCTTACGGGTCACGAGGTAATAGCACGACGAGCG	0.849
TGGAGTAGGTTACCAATGGGGCATTCAGCTTTCT	-0.198
GCGACTGGGGCAAAGCAGTTTACCATAAGGTTGG	-0.284
CCTTACGGGTCACTGACAGGTTATAACATTTGGA	0.436
CTCGAAAGGGCGGTTGAGGTGAGTATACGGATAA	1.28
CTCGAAAGGTCGCTTGAGGTGAGTATACGGATAA	1.09
CCTACTGGGCCAAAAAGGTCGTTGATGCCGATAA	-0.297
CCGACAGGGGCAAGGTTACCATAACGCACAGCCA	0.432
CCTAGTTGGTCAGGAGGTCACCCACCGGATATGA	2.51
GCATATAGGTAATACAAGGTGTAAGTCCGATTGT	-0.232
AACTCTAGGTAACAAGTTCAGTGAAAGAGAGGAC	0.448
CCTGCTAGGCCATGGTCAGCTAATCTACAGTATG	-0.719
AGTCAAAGTTAATCTAGGTAACGTAAGATATGCT	0.311

Sequence	PBM binding z-score
CATACAGGGTCAGCTAGGTCAGAGTAGGGACGGC	2.33
CCTAGCAGGCCAATCTGGGTCAGTCAAGGCTTGA	-0.159
ATATGTAGGTTAAGGGTCATTCATGTTGGTTCGC	1.52
TTACTAAGGTGAGCTGAGGTCGTTGATCCAACTC	2.51
CAAACTAGGTCAAGGTCAAAGCCGGTTTGTGCCA	3.5
CCTACTGGTCCAAAAAGGTCATTGATGCCGATAA	1.18
TCATATACGTAAAAGGTGAAAGTCGGTGTGGTAA	0.293
ACTAGCAGGCCAAGTTTGGGTTACTCAAACAAAG	-0.383
ATCTCTGGGTAAAGTTCAGTGAAAGATCGATAGA	0.412
CCTGCTAGGTCAATTGTCAGCTAAAGCAGCTCGC	0.418
ACTATTAGTTGACTTAGGGCAACCTATACGACGC	0.279
CGAACTAGGTCTTCCAGGACAGTGAATACATTGA	0.787
CCTTGCGGGTCACTCCAGGTTATAGCATCGGAGT	0.573
CCGAGTAGGCTATGGGGCATTCAGGCAACGGTGA	-0.619
CAGCCTAGGTCAGGGCCAGAATAGGAGGAACGTT	0.0772
AGTAAAAGTTCATCTAGGTAACGTAAGATATGCT	0.0912
CATAAAGGGTCAGCTAGGCCAGAGTAGGGACGGC	0.204
CGAACTAGGTCAAGGACACTGAATCTCCGCACGC	3.04
GTACCAAGGTGAATAGGTCGTTTATGAGTAGGCG	0.576
AGTCAAAGTTCAGGACGAGGTAACGCAAAGCACG	1.73

What follows are sequences tested on VDR homodimer (NR concentration 270 nM) in the same assay as above.
Outline: as §1

Sequence	PBM binding z-score
AGTATGAGGTTATTAAGATCAGGGAATTGCGGTC	1.41
TCTTGTAGATCAACAGGAGGTTTAGAAAGATCGA	-0.584
TCGAGTAGGTTAGTCGGGTCATTCAGCCAACATA	2.35
CCTCGGAGGAAAACAGGAGGTCAGAGCTGCCAGA	0.405
CCTACTGGGCCATAGGTCATTGATTCCAATGCTC	0.271
CCTAGTTGGACAGGAGGTCACACACCGGATATGA	2.39
CATAGTTGGTCAGGAGGTCACACACCGGATATGA	3.09
CCTTACGGGTCACGAGGTAATAGCACGACGAGCG	0.979
TGGAGTAGGTTACCAATGGGGCATTCAGCTTTCT	-0.00533
GCGACTGGGGCAAAGCAGTTTACCATAAGGTTGG	-0.185
CCTTACGGGTCACTGACAGGTTATAACATTTGGA	1.21
CTCGAAAGGGCGGTTGAGGTGAGTATACGGATAA	0.0137
CTCGAAAGGTCGCTTGAGGTGAGTATACGGATAA	0.912
CCTACTGGGCCAAAAAGGTCGTTGATGCCGATAA	1.13
CCGACAGGGGCAAGGTTACCATAACGCACAGCCA	0.707
CCTAGTTGGTCAGGAGGTCACCCACCGGATATGA	2.4
GCATATAGGTAATACAAGGTGTAAGTCCGATTGT	-0.121
AACTCTAGGTAACAAGTTCAGTGAAAGAGAGGAC	2.39
CCTGCTAGGCCATGGTCAGCTAATCTACAGTATG	-0.711
AGTCAAAGTTAATCTAGGTAACGTAAGATATGCT	-0.189

Sequence	PBM binding z-score
CATACAGGGTCAGCTAGGTCAGAGTAGGGACGGC	2.85
CCTAGCAGGCCAATCTGGGTCAGTCAAGGCTTGA	-0.52
ATATGTAGGTTAAGGGTCATTCATGTTGGTTCGC	4.27
TTACTAAGGTGAGCTGAGGTCGTTGATCCAACTC	2.32
CAAACTAGGTCAAGGTCAAAGCCGGTTTGTGCCA	3.55
CCTACTGGTCCAAAAAGGTCATTGATGCCGATAA	3.81
TCATATACGTAAAAGGTGAAAGTCGGTGTGGTAA	0.435
ACTAGCAGGCCAAGTTTGGGTTACTCAAACAAAG	-0.21
ATCTCTGGGTAAAGTTCAGTGAAAGATCGATAGA	1.62
CCTGCTAGGTCAATTGTCAGCTAAAGCAGCTCGC	-0.128
ACTATTAGTTGACTTAGGGCAACCTATACGACGC	0.34
CGAACTAGGTCTTCCAGGACAGTGAATACATTGA	0.0101
CCTTGCGGGTCACTCCAGGTTATAGCATCGGAGT	1.2
CCGAGTAGGCTATGGGGCATTCAGGCAACGGTGA	-0.709
CAGCCTAGGTCAGGGCCAGAATAGGAGGAACGTT	-0.324
AGTAAAAGTTCATCTAGGTAACGTAAGATATGCT	4.83
CATAAAGGGTCAGCTAGGCCAGAGTAGGGACGGC	0.783
CGAACTAGGTCAAGGACACTGAATCTCCGCACGC	0.782
GTACCAAGGTGAATAGGTCGTTTATGAGTAGGCG	0.299
AGTCAAAGTTCAGGACGAGGTAACGCAAAGCACG	1.73
